# Reference: the supplement of paper PMC8728848
# Many of the other results were omitted from the sample, so the strongest signals are more common in it than they were.
# Columns and labels:
# Assay in all cases: glycan array binding signal (z-score within array); higher = stronger binding
# Conditions in all cases: glycan notation: IUPAC condensed, linker removed
# Fuc(a1-2)Gal(b1-4)GlcNAc = target: Fuc(a1-2)Gal(b1-4)GlcNAc
# In short: (§1)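 The Consortium for Functional Glycomics database supplied 3228 glycan arrays, of which those lacking an available protein sequence were dropped. The binding signal, a within-array Z-score, was averaged across arrays of the same protein sequence and across linkers. Negative scores can be read as non-binding.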
# Fuc(a1-4)GlcNAc = target: Fuc(a1-4)GlcNAc
# In short: as §1
# Gal(b1-2)Gal = target: Gal(b1-2)Gal
# In short: as §1
# Gal(b1-3)Gal = target: Gal(b1-3)Gal
# In short: as §1
# [1] = target: Gal(b1-3)GalNAc(b1-4)[Neu5Ac(a2-3)]Gal(b1-4)Glc
# In short: as §1
# [2] = target: Gal(b1-3)[Neu5Ac(a2-6)]GlcNAc
# In short: as §1
# [3] = target: Gal3S(b1-3)[Fuc(a1-4)]GlcNAc
# In short: as §1
# Gal4S6S(b1-4)GlcNAc = target: Gal4S6S(b1-4)GlcNAc
# In short: as §1
# GlcA(b1-3)Gal = target: GlcA(b1-3)Gal
# In short: as §1
# [4] = target: GlcNAc(b1-3)Gal(b1-4)GlcNAc(b1-3)Gal(b1-4)GlcNAc
# In short: as §1
# [5] = target: GlcNAc(b1-4)[GlcNAc(b1-6)]GalNAc
# In short: as §1
# Kdn(a2-3)Gal(b1-3)GlcNAc = target: Kdn(a2-3)Gal(b1-3)GlcNAc
# In short: as §1
# [6] = target: Man(a1-2)Man(a1-2)Man(a1-3)[Man(a1-2)Man(a1-6)[Man(a1-3)]Man(a1-6)]Man(b1-4)GlcNAc(b1-4)GlcNAc
# In short: as §1
# [7] = target: Man(a1-2)Man(a1-3)[Man(a1-2)Man(a1-6)]Man
# In short: as §1
# Man(b1-4)GlcNAc = target: Man(b1-4)GlcNAc
# In short: as §1
# [8] = target: Neu5Ac(a2-3)Gal(b1-3)GlcNAc
# In short: as §1
# [9] = target: Neu5Ac(a2-3)Gal(b1-3)[Neu5Ac(a2-6)]GalNAc
# In short: as §1
# [10] = target: Neu5Ac(a2-3)Gal(b1-4)[Fuc(a1-3)]GlcNAc(b1-3)Gal(b1-4)GlcNAc
# In short: as §1
# [11] = target: Neu5Ac(a2-3)Gal(b1-4)[Fuc(a1-3)]GlcNAc(b1-3)Gal(b1-4)[Fuc(a1-3)]GlcNAc(b1-3)Gal(b1-4)[Fuc(a1-3)]GlcNAc
# In short: as §1
# [12] = target: Neu5Ac(a2-3)[Neu5Ac(a2-6)]GalNAc
# In short: as §1
# Neu5Ac(a2-6)GalNAc = target: Neu5Ac(a2-6)GalNAc
# In short: as §1
# [13] = target: Neu5Ac(a2-8)Neu5Ac(a2-8)Neu5Ac
# In short: as §1
# [14] = target: Gal(b1-3)[Fuc(a1-4)]GlcNAc
# In short: as §1
# [15] = target: Gal(b1-3)[GlcNAc(b1-6)]GalNAc
# In short: as §1
# [16] = target: Gal(b1-4)GlcNAc(b1-3)Gal(b1-4)GlcNAc(b1-3)Gal(b1-4)GlcNAc
# In short: as §1
# [17] = target: Gal(b1-4)GlcNAc(b1-6)[Gal(b1-3)]GalNAc
# In short: as §1
# Gal3S(b1-4)Glc6S = target: Gal3S(b1-4)Glc6S
# In short: as §1
# Gal3S(b1-4)GlcNAc6S = target: Gal3S(b1-4)GlcNAc6S
# In short: as §1
# Gal3S6S(b1-4)GlcNAc = target: Gal3S6S(b1-4)GlcNAc
# In short: as §1
# Gal3S6S(b1-4)GlcNAc6S = target: Gal3S6S(b1-4)GlcNAc6S
# In short: as §1
# Gal6S(b1-4)Glc6S = target: Gal6S(b1-4)Glc6S
# In short: as §1
# [18] = target: GlcNAc(b1-6)Gal(b1-4)GlcNAc
# In short: as §1
# [19] = target: Man(a1-2)Man(a1-2)Man(a1-3)Man
# In short: as §1
# [20] = target: Neu5Ac(a2-3)Gal(b1-3)GlcNAc6S
# In short: as §1
# [21] = target: Neu5Ac(a2-3)Gal(b1-4)GlcNAc
# In short: as §1
# [22] = target: Neu5Ac(a2-3)[GalNAc(b1-4)]Gal(b1-4)Glc
# In short: as §1
# Neu5Ac(a2-8)Neu5Ac = target: Neu5Ac(a2-8)Neu5Ac
# In short: as §1
Binder,glycan array binding signal (z-score) (Fuc(a1-2)Gal(b1-4)GlcNAc),glycan array binding signal (z-score) (Fuc(a1-4)GlcNAc),glycan array binding signal (z-score) (Gal(b1-2)Gal),glycan array binding signal (z-score) (Gal(b1-3)Gal),glycan array binding signal (z-score) [1],glycan array binding signal (z-score) [2],glycan array binding signal (z-score) [3],glycan array binding signal (z-score) (Gal4S6S(b1-4)GlcNAc),glycan array binding signal (z-score) (GlcA(b1-3)Gal),glycan array binding signal (z-score) [4],glycan array binding signal (z-score) [5],glycan array binding signal (z-score) (Kdn(a2-3)Gal(b1-3)GlcNAc),glycan array binding signal (z-score) [6],glycan array binding signal (z-score) [7],glycan array binding signal (z-score) (Man(b1-4)GlcNAc),glycan array binding signal (z-score) [8],glycan array binding signal (z-score) [9],glycan array binding signal (z-score) [10],glycan array binding signal (z-score) [11],glycan array binding signal (z-score) [12],glycan array binding signal (z-score) (Neu5Ac(a2-6)GalNAc),glycan array binding signal (z-score) [13],glycan array binding signal (z-score) [14],glycan array binding signal (z-score) [15],glycan array binding signal (z-score) [16],glycan array binding signal (z-score) [17],glycan array binding signal (z-score) (Gal3S(b1-4)Glc6S),glycan array binding signal (z-score) (Gal3S(b1-4)GlcNAc6S),glycan array binding signal (z-score) (Gal3S6S(b1-4)GlcNAc),glycan array binding signal (z-score) (Gal3S6S(b1-4)GlcNAc6S),glycan array binding signal (z-score) (Gal6S(b1-4)Glc6S),glycan array binding signal (z-score) [18],glycan array binding signal (z-score) [19],glycan array binding signal (z-score) [20],glycan array binding signal (z-score) [21],glycan array binding signal (z-score) [22],glycan array binding signal (z-score) (Neu5Ac(a2-8)Neu5Ac)
"Dectin-1 CTLD (Mus musculus), Q6QLQ4 (protein) MKYHSHIENLDEDGYTQLDFSTQDIHKRPRGSEKGSRAPSSPWRPIAVGLGILCFVVVVVAAVLGALAFWRHNSGRNPEEKDNFLSRNKENHKPTESSLDEKVAPSKASQTTGGFSQSCLPNWIMHGKSCYLFSFSGNSWYGSKRHCSQLGAHLLKIDNSKEFEFIESQTSSHRINAFWIGLSRNQSEGPWFWEDGSAFFPNSFQVRNTVPQESLLHNCVWIHGSEVYNQICNTSSYSICEKEL",-0.083,-0.141,-0.384,-0.471,-0.16,-0.392,-0.474,-0.021,4.11,-0.18,9.99,-0.044,0.004,-0.241,-0.259,-0.294,-0.324,-0.03,7.53,-0.211,0.06,5.28,,,,,,,,,,,,,,,
"TREM-2 (Mus musculus), Q99NH8 (protein) MGPLHQFLLLLITALSQALNTTVLQGMAGQSLRVSCTYDALKHWGRRKAWCRQLGEEGPCQRVVSTHGVWLLAFLKKRNGSTVIADDTLAGTVTITLKNLQAGDAGLYQCQSLRGREAEVLQKVLVEVLEDPLDDQDAGDLWVPEESSSFEGAQVEHSTSRNQETSFPPTSILLLLACVLLSKFLAASILWAVARGRQKPGTPVVRGLDCGQDAGHQLQILTGPGGT",-0.407,,,,-0.342,,,,,,,,,,,,,-0.043,,0.289,,,-0.368,-0.349,-0.287,-0.354,4.24,4.02,4.4,4.74,3.17,-0.382,-0.305,-0.078,-0.391,-0.373,-0.304
